Results as given in the supplement of paper PMC7726561.
The full ranking holds about 1,400 sequences; the median of “thermal melting temperature (Tm) of peptide-HLA complex” is about 60, and the lowest 2% start at about 45. This is one part of a sample in which the lowest values are shown more often than they occur.

target: HLA-B*07:02; experiment: thermal melting temperature (Tm) of peptide-HLA complex; higher = more thermostable pHLA complex; settings: C1R-B*07:02
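Also: lysates heated 10 min at 37–73 °C, complexes pulled down with pan-HLA I antibody, peptide signal by DIA-MS relative to 37 °C, Tm where half the complex is unfolded.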

Row | Sequence | thermal melting temperature [°C]
1 | RPNGTKVAVL | 60.1
2 | IPTKKSQVF | 58.9
3 | YPARYRPTAL | 58.2
4 | HPISSEELLSL | 58.6
5 | AVDPNRAVPL | 60.5
6 | RPTEGVQAL | 54.3
7 | HPRAPVLL | 59.5
8 | RPYGVGLLI | 59
9 | FIRNRTLQL | 61.5
10 | SPRPPAEGF | 55.8
11 | FPIPAAEVDRL | 62.2
12 | QPVAGRPSL | 55.8
13 | VIAPVRAVL | 59.2
14 | HPVVSSVPL | 57.8
15 | LPRSINTDTL | 58.5
16 | RPVLWVGV | 60.8
17 | RPKTPPVVI | 59.6
18 | HPISNNNSL | 41.6
19 | APSDLRTIQTF | 62.8

Row | Sequence | thermal melting temperature [°C]
20 | QPRLFTMDL | 60.2
21 | NPMVTGTSV | 56.3
22 | WPHPPGPFL | 62.3
23 | LPHEVDKSEL | 44.8
24 | QPATPGLGM | 57
25 | SPIYISRII | 58.8
26 | IPRPEVQAL | 54.1
27 | RPAANPIQFTL | 59.8
28 | YPFFRGVTI | 61.8
29 | KPRPIIPML | 60.7
30 | LPELKSTL | 60.8
31 | QPRNLLLAL | 61.2
32 | MPKVKTIEL | 56.4
33 | TPEEVRLPL | 62.1
34 | KPKFILSVL | 62.7
35 | YPNERFELL | 63.1
36 | SPRAPVSPLKF | 59.5
37 | RPSLLPLH | 61.5
38 | FPKNIFAEL | 62.8

Row | Sequence | thermal melting temperature [°C]
39 | IPRSITVLV | 62.4
40 | VARPLSTAL | 59.6
41 | APRSVAVSSI | 59.4
42 | RPFFPLTATL | 49.6
43 | IPDVKGAVL | 58.7
44 | SPHPGLLL | 61
45 | SPRPALPALLV | 59.4
46 | MPKLRVLEL | 57.1
47 | SPRALTQPLGL | 61.2
48 | SPLPSPSAM | 63.8
49 | SPVLRNFTF | 41.7
50 | VPNWHRDLV | 58.3
51 | SPYPGLRLISL | 62.1
52 | SPKSPTAAL | 60.1
53 | QPNLKLLAM | 62.9
54 | SPAPPLLHV | 60.8
55 | NPRQPLPASGL | 58.3
56 | MPARWLTHL | 55
